Hits are enriched below; roughly 2% of the tested compounds scored in any of these assays.
M4 PAM: positive allosteric modulators of human muscarinic M4 receptor | activation, % at 3 µM | CHO-K1 hM4/Gqi5, Fluo-8 calcium fluorescence, ACh EC20; 0% = ACh EC20, 100% = maximal ACh | 0.4% of 360,000 active | AID 624126;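 active = activation above its plate's cutoff, the mean activation of sample wells plus 3 SD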
Target sequence (P08173 whole entry, looked up): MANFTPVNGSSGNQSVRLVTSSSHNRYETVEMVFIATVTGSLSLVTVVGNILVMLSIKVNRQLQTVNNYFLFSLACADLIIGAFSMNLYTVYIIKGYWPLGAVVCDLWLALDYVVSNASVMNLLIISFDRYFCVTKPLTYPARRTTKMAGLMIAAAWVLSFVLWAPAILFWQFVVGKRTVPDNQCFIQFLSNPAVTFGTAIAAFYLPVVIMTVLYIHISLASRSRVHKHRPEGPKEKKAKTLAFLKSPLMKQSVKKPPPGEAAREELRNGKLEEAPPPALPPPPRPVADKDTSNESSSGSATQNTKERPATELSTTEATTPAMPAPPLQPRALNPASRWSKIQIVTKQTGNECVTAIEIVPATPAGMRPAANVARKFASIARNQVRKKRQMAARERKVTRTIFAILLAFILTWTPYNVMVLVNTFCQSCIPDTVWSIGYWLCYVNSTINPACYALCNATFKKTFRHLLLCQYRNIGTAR
CHO-K1 Ca PAM: nonselective activator or artifact in parental CHO-K1 calcium assay; ATP EC20, Fluo-8 calcium fluorescence; 0% at ATP EC20, 100% at ATP max; activation, % at 3 µM; 0.02% of 360,000 active; AID 602247;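 active = activation above the run cutoff, the mean activation of all test compounds plus 3 SD, cut at about 40% in these data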;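 also: peak over basal fluorescence ratio in a 140 s read after ATP addition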
M1 ag parental: M1 agonist counterscreen hit in parental CHO-K1 cells | Fluo-8 calcium fluorescence; scaled to maximal ATP response, vehicle zero | activation, % at 3 µM | 0.48% of 360,000 active; in the data active = activation above about 15%;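 also: untransfected CHO-K1 host cells lacking M1 receptor as counterscreen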
M4 ag: CHRM4 agonism in calcium assay; P08173; AID 624127; activation, % at 3 µM; CHO-K1 hM4/Gqi5, Fluo-8 calcium fluorescence; vehicle 0%, full acetylcholine response 100%; 0.14% of 360,000 active;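 active = activation above the run mean over all test wells plus 3 SD, cut at about 32% in these data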;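 also: peak over basal fluorescence ratio per well then scaled between controls; 0% = DMSO wells and 100% = acetylcholine at EC100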
CHO-K1 Ca antag: M1 antagonist counterscreen hit in parental CHO-K1 cells. ATP-induced calcium, Fluo-8 fluorescence. inhibition, % at 3 µM. 0.6% of 360,000 active;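 active = inhibition above a per-plate cutoff, the plate's mean sample inhibition plus 3 SD, cut at about 24% in these data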;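 also: 0% = DMSO plus EC80 ATP and 100% = DMSO alone without ATP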
M4 antag: blocks acetylcholine activation of human M4 receptor; P08173; inhibition, % at 3 µM; CHO-hM4 cells, ACh EC80, Fluo-8 calcium fluorescence; 0.73% of 360,000 active;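 active = inhibition above its plate's cutoff, the mean inhibition of sample wells plus 3 SD, cut at about 27% in these data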;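 also: 0% = acetylcholine EC80 with DMSO and 100% = DMSO without agonist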
Active calls of the source: *; ! = a repeat was not active.

SMILES	M4 PAM	CHO-K1 Ca PAM	M1 ag parental	M4 ag	CHO-K1 Ca antag	M4 antag
Cc1nn(Cc2ccc(C(=O)Nc3ccccc3C(F)(F)F)o2)c(C)c1Br	-8	4	2	12	2	-5
CN1C(=O)/C(=C/c2ccccc2OCc2ccc(F)cc2)N(C)C1=S	-38	-4	-1	-1	-1	97*
O=[N+]([O-])c1ccccc1/C=N\N1CCN(c2ccccc2)CC1	-2	7	28*	0	1	-8
COc1ccc(NC(=O)c2sc3nc(C)cc(C)c3c2N)cc1	4	20	1	1	-16	-5
O=C(N/N=C/c1ccc(F)cc1)c1ccc(Br)cc1	3	17	1	-1	-12	2
CCCCn1c(N)c(N(CCOC)C(=O)c2cc(C)oc2C)c(=O)[nH]c1=O	4	-20	4	0	24*	-7
O=C(Nc1cccc(Cl)c1)Nc1nccs1	-2	4	6	15	15	-6
COc1ccc(/C=N/NC(=O)CCn2cnc(-c3ccccc3)c2-c2ccccc2)cc1	7	31	1	0	-25	85*
O=C(Nc1cccc(Cl)c1N1CCOCC1)c1cccnc1Cl	4	8	22*	6	-1	-9
Cc1ccc(-c2cc(C(=O)N/N=C/c3c(C)nn(C)c3C)c3ccccc3n2)c(C)c1	-7	-6	0	1	24*	4
COc1ccc(S(=O)(=O)N2CCC(C(=O)NCC(=O)Nc3c(C)cccc3C)CC2)cc1OC	25*	-17	-1	0	4	-10
Cc1cc(C)c2c(N)c(C(=O)Nc3ccc(F)cc3)sc2n1	27*	8	0	7	-6	4
CCn1ncc(CN2CCCC(C(=O)c3cccc(OC(C)C)c3)C2)c1C (stereo not drawn)	-18	-5	0	1	9	38*
CN1CCN(Cc2cc(=O)oc3ccc(Cl)cc23)CC1	2	15	1	2	-11	-9
Cc1cccc(C(=O)NC(=S)NNC(=O)COc2c(C)cccc2C)c1	23*	-3	3	1	10	3
COc1ccc(C2CC3(CC(C)(C)NC(=S)N3)Oc3cc(O)cc(C)c32)cc1 (stereo not drawn)	-3	17	1	2	-8	-6
CCCOc1cc(NCc2ccccc2)c2ncn(C(C)C)c2c1	24*	14	1	20	-16	-9
CC(=O)Nc1ccc(S(=O)(=O)Nc2cccc3cccnc23)cc1	-6	8	6	6	-12	10
O=[N+]([O-])c1ccc2cn[nH]c2c1	-4	-10	2	16	35*	-5
COCCCNC(=O)c1ccccc1Sc1ccc(NC(C)=O)nc1	-1	-14	0	2	24*	-7
Cn1c(NC(=O)C[n+]2cc(-c3ccc(Cl)c(Cl)c3)n3c2CCC3)cc(=O)n(C)c1=O	-4	21	1	0	-14	4
CNCCCC1c2ccccc2C=Cc2ccccc21	-18	10	1	4	-5	91*
COC(=O)[C@@H](NC(=O)NC(C)CCc1ccccc1)C(C)C (stereo partly drawn)	2	11	0	0	-7	-2
COc1ccc(CNC(=O)c2cc3ccccc3oc2=O)cc1	1	4	1	2	-3	-8
CC(=O)Cc1nsc(NC(=O)c2cn(-c3ccccc3)nc2-c2ccc(Br)cc2)n1	-1	-5	0	0	25*	9
SMILES	M4 PAM	CHO-K1 Ca PAM	M1 ag parental	M4 ag	CHO-K1 Ca antag	M4 antag
CN(C)S(=O)(=O)N1CCC(Oc2cccc(C(=O)NCCC3=CCCCC3)c2)CC1	-16	-3	16*	22	2	10
CCOc1cc(S(=O)(=O)NCc2ccncc2)ccc1Cl	-16	-15	12	23	55*	36*
CCN(CC)CCOC(=O)/C=C/c1ccccc1	-4	-25	0	0	15	4
Cc1ccc(S(=O)(=O)N2C[C@H]3C(=O)C[C@@H](c4ccc(Cl)cc4)N(S(=O)(=O)c4ccc(C)cc4)[C@H]3C[C@H]2c2cccc3ccccc23)cc1	1	-6	0	0	30*	-16
Cc1oc(-c2ccccc2Cl)nc1CN1CCCN(C(=O)c2ccco2)CC1	-7	-6	0	1	7	-4
CCCOc1ccc(/C=C/C(=O)O)cc1OC	19*	9	-1	1	-18	-15
O=C(C1CCC(CNS(=O)(=O)c2cccc3nsnc23)CC1)N1CC=C(c2ccccc2)CC1 (stereo not drawn)	2	-10	1	5	26*	-11
CC1CCN(CC(=O)Nc2ccccc2-c2ccccc2)CC1	-13	-11	-1	-2	-17	27*
C/C(=N\NC(=O)C(=O)Nc1c(C)n(C)n(-c2ccccc2)c1=O)c1ccc(Cl)s1	4	21	0	-1	-11	-9
CCOC(=O)C(=O)Nc1ccc(S(=O)(=O)N2CCOCC2)cc1OC	0	7	0	1	-3	-9
O=C(Nc1ccc(NC(=O)c2ccco2)nc1)c1ccco1	0	-8	2	2	-9	2
C=CCN(C(=O)C1CC(=O)N(C2CCCC2)C1)c1nc(-c2ccc(S(C)(=O)=O)cc2)cs1 (stereo not drawn)	-13	8	15	32*	-5	19
Cc1ccc(C)c(SCC(=O)N(C)C2CCS(=O)(=O)C2)c1 (stereo not drawn)	10	15	0	2	-9	-7
Cc1cccc(S(=O)(=O)NCCC(=O)OCC(=O)Nc2ccc(C#N)cc2)c1	-4	17	4	6	-1	-5
CCCSc1nnc(-c2ccccc2NC(=O)CC)c(=O)[nH]1	6	-4	0	1	0	5
CN(c1ccccc1)S(=O)(=O)c1cccc(NC(=O)CCNC(=O)c2ccc([N+](=O)[O-])cc2)c1	-7	-10	-1	6	-10	5
CC(C)(C)C(=O)COC(=O)c1ccccc1O	-4	12	0	0	1	4
Cc1ccc(NC(=O)C2=C(c3ccccc3)S(=O)(=O)CCS2(=O)=O)cc1	2	25	1	5	3	39*
